Laboratory results from PubChem BioAssay AID1347056 (Sanford-Burnham Center for Chemical Genomics, 2019).
Several values for one entry are separate records, joined by “and”; a condition that tells them apart may be missing. Identical values can stand only once. In all, about 360,000 compounds went through this assay and about 3,600 (1%) were called active.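 The calls were made as follows: active = compounds whose plate-normalised and pattern-corrected inhibition of the luciferase reporter signal at the single screening dose is 50% or more; inactive = the rest.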 This excerpt belongs to a sample that is enriched for actives.

Test: TROY pathway blockers in reporter cells – Q293 LMP1-TROYcd cells, NF-kB luciferase, uHTS, primary screen (AID 1347056)
Details: 4 h, at 10 µM, hits give high values

inhibition, inactive:
C#C[C@]1(O)CC[C@H]2[C@@H]3CCC4=CC(=O)CC[C@@H]4[C@H]3CC[C@@]21CC -7.9% and -4.22%
COc1ccc(-c2cc(C(=O)N(C)Cc3ccc(OC)c(OC)c3OC)c3ccccc3n2)cc1OC 19.6%
O=C(COC(=O)c1cccnc1Cl)NC(=O)NC1CCCCC1 -1.94%
N/C(=N\OC(=O)c1ccc([N+](=O)[O-])cc1)c1ccccn1 -41.5%
COc1cccc2cc(C(=O)N(C)C)c(=O)oc12 11%
O=C(Cc1ccc(Cl)cc1)NC1CCS(=O)(=O)C1 (stereo unspecified) 3.91%
COc1ccc(C2/C(=C(/O)c3ccc4c(c3)CC(C)O4)C(=O)C(=O)N2Cc2ccncc2)cc1 (stereo unspecified) -12.1%
C=C(C)C1CC=C(C)/C(=N/NC(=O)CCCNc2cccc(C)c2)C1 (stereo unspecified) 5.76%
CN1CCN(CCCCOc2cccc3ccccc23)CC1 -39.4%
O=C(O)c1cccnc1Sc1ncnc2sc3c(c12)CCC3 10.5%
Cc1cnc(CN(C)C(=O)CC2C(=O)NCCN2Cc2cccc(F)c2F)[nH]1 (stereo unspecified) 3.88%
CCN(CC)C(=O)C1CCC(C)(C(=O)O)C1(C)C (stereo unspecified) 7.66%
O=C(NCCS(=O)(=O)NCc1ccc(Cl)cc1)c1ccccc1 4.3%
COc1cc2c(cc1OC)CN(C(=O)c1ccc(S(=O)(=O)N3CCCCCC3)cc1)CC2 -2.54%
COCCN(C(=O)CCC(=O)Nc1ccccn1)C(C(=O)NCCC(C)C)c1ccc(OC)cc1 (stereo unspecified) 5.49%
O=C(CNCc1ccc(F)cc1)Nc1ccccc1-c1ccccc1 25.9%
Nc1nc(NCc2ccccc2)n(-c2ccccc2)n1 11.4%
CCc1cccc(CC)c1NC(=S)NCc1ccc2[nH]c(C)cc2c1 -11.8%
CC(C)CCC(C)NC(=O)c1ccc2nccnc2c1 (stereo unspecified) -39.8%
COc1ccccc1C(=O)NC(=S)Nc1ccc(N2CCOCC2)cc1 30.2%
CC(NC(=O)c1ccc(S(=O)(=O)Nc2ccccc2)cc1)c1ccc(S(N)(=O)=O)cc1 (stereo unspecified) 2.55%
Cc1ccc(NC(=O)Nc2ccc3oc(C)nc3c2)cc1 -27.6%
S=C(NCc1ccco1)Nc1ccc2c(c1)OCCO2 8.28%
O=c1ccc2cc(S(=O)(=O)NCCCc3ccccc3)ccc2[nH]1 -7.06%
O=c1c(/C=N/O)coc2ccc(Cl)cc12 12.5%
Cc1ccccc1NC(=O)C1CCCN(C(=O)NCc2ccccc2)C1 (stereo unspecified) -8.74%
OC[C@@H]1CN(Cc2ccc(F)cc2)C[C@H](n2cnc3c(NC4CCCC4)ncnc32)O1 -11.8%
O=C(CN1CCOCC1)Nc1c(Cl)cc(Cl)cc1Cl -5.43%
CCN1CCN(c2ccc(S(=O)(=O)N3CCCCC3)cc2NC(=O)Cc2c(Cl)cccc2Cl)CC1 4.53%
CCC(Oc1ccccc1C)C(=O)Nc1ccc(S(=O)(=O)Nc2cc(C)on2)cc1 (stereo unspecified) -0.38%
CN1CCN(C(=O)c2ccc(-c3ccc(Br)cc3)o2)CC1 -59.3%
C=CCN(CC=C)S(=O)(=O)c1ccc(C(=O)Nc2nc3c(s2)CCc2ccccc2-3)cc1 4.01%
CCOc1cccc(/C=C/c2ccc3ccccc3n2)c1OC(C)=O 33.9%
COC(=O)c1cc(=O)n(-c2c(Cl)cc(C(F)(F)F)cc2Cl)[nH]1 6.27%
CCCCn1c(N)c(N(CCC(C)C)C(=O)c2ccc(COc3ccccc3)o2)c(=O)[nH]c1=O -19.5%
O=C(Nc1ccc(Cl)cc1)/C(=C1\CCCN1)[N+](=O)[O-] -75.7%
Cc1ccc(S(=O)(=O)Oc2ccc(/C=N/NC(=O)c3c(Cl)cnn3C)cc2)cc1 -1.06%
COc1ccccc1NC(=O)N1CCCC1C(=O)NCc1cccs1 (stereo unspecified) 7.15%
CCOC(=O)N1CCN(CC(=O)c2ccc3c(c2)CCN3)CC1 2.97%
CCOC(=O)c1cc(C)sc1NC(=O)C1CCC1 12.2%
Cc1cc(C(C)(C)C)cc(C)c1N 2.63%
Cc1cc(Nc2cccc(C)c2C)n2ncnc2n1 3.52%
COc1cc(NC(=O)COc2ccccc2Cl)ccc1NC(=O)C(C)C -6.06%
COc1ccc(C(=O)OCC(=O)Nc2cccc(C(C)=O)c2)cc1OC 10.5%
COc1ccc(C2/C(=C(/O)c3ccccc3)C(=O)C(=O)N2c2ncccn2)cc1OC (stereo unspecified) -2.92%
CN1CCN(S(=O)(=O)c2cccc(C(=O)Nc3sccc3C#N)c2)CC1 -0.51%
Clc1ccccc1Nc1nc(NCc2cccs2)nc2ccsc12 6.87%
Cc1ccc(C)c(C(=O)COC(=O)Cn2[nH]c(=O)c3ccccc3c2=O)c1 -0.89%
Cc1ccc2c(c1)N(CC(=O)N1CCCC(C)C1)C(=O)CO2 (stereo unspecified) -0.08%
CCCNC(=O)c1cc(C2CCCCN2S(=O)(=O)c2ccc(C#N)cc2)on1 (stereo unspecified) -10.6%
Cc1ccc(NC(=S)N(CCCN2CCCC2)Cc2cccn2Cc2ccc(Cl)cc2)cc1 -45.1%
O=C(CNC(=O)c1ccccc1)NCC(=O)OCc1ccc(Cl)cc1 17.5%
COC(=O)c1ccc(C)c(NC(=O)C2CC(=O)N(C3CCCC(C)C3C)C2)c1 (stereo unspecified) -0.78%
C/C(CC(=O)Nc1ccc(C)cc1C)=N\NC(=O)C(C)C 7.58%
CCCC(C)C(=O)NCc1ccncc1 (stereo unspecified) 8.22%
COc1ccc(CNS(=O)(=O)c2ccc(-c3cnc(C4CC4)o3)cc2)cc1 26%
CCN1CCN(C(=O)CCN2C(=O)c3ccccc3C2=O)CC1 13.8%
CCCCCn1nnnc1C1c2ccccc2C(=O)N1Cc1ccco1 (stereo unspecified) -7.23%
CSCCNCc1cn(-c2ccc(F)cc2F)nc1-c1ccccc1C 1.03%
Cc1cccc2nc(CSc3nc4[nH]ncc4c(=O)n3-c3cccc(Cl)c3)cc(=O)n12 35.3%
CCn1c(/C=C/c2ccc([N+](=O)[O-])o2)nc2ccccc2c1=O 1.09%
CC(C)C(C)(C#N)NC(=O)CSc1nncn1-c1ccccc1 (stereo unspecified) -7.95%
CCC(CC)C(=O)Nc1ccc(S(=O)(=O)Nc2nccs2)cc1 -15.5%
O=c1[nH][nH]c(C(F)(F)F)c1C=NCc1ccccc1Cl -4.3%
CC(Oc1ccc(Br)cc1)C(=O)NCC(c1ccco1)N1CCCCC1 (stereo unspecified) 7.2%
COC(=O)c1c(C)[nH]c(C(=O)/C=C/c2ccc(Cl)cc2)c1C -12.1%
COc1ccc(C(=O)O)cc1S(=O)(=O)NCc1cccnc1 -5.43%
CCCCC[C@H]1CN(C2CCCCC2)C(=O)[C@@H]1CC(=O)NCc1ccc(OC)cc1 14.9%
CSc1ncccc1C(=O)Nc1ccc2c(c1)OCO2 -13.6%
COc1ccc(C2C(C#N)=C(N)Oc3cc(N)ccc32)cc1OC (stereo unspecified) -32.5%
CC1CCN(c2ccc3c(c2)S(=O)(=O)c2cc(C(=O)O)ccc2C3=O)CC1 -46.1%
COC(=O)[C@@H]1C[C@H]2CC[C@H](O)C[C@H]2N1Cc1ccc(N2CCN(C)CC2)cc1 4.5%

inhibition, active:
Fc1ccc2[nH]c3c(N4CCSCC4)ncnc3c2c1 59.8%
Cc1cc(C)nc(S/C=C/C(=O)c2ccccc2)n1 54%
Cc1ccc2occ(/C=N/NC(=O)c3ccccc3C)c(=O)c2c1 57.9%
Cc1ccc(-c2csc(NC(=O)Cn3[nH]c(=O)c4ccccc4c3=O)n2)cc1 55.9%
CN(C)CCNC(=O)c1ccc(Cl)c2cc3ccccc3nc12 51.8%
Cn1cc(/C=C/c2nc3ccccc3c(=O)n2-c2cccc([N+](=O)[O-])c2)c2ccccc21 53.2%
COc1ccc(C(=O)/C=C/Nc2ccccn2)cc1 72.4%
O=C(NNc1ccccc1Cl)C(O)(c1cccc(C(F)(F)F)c1)c1cccc(C(F)(F)F)c1 54.1%
C(=N\Nc1ccc2ccccc2n1)/c1ccc2c(c1)OCO2 69.8%
O=C(NC(=S)Nc1ccccc1C(=O)O)c1ccc(-c2ccc(Br)cc2)o1 79.8%
Cc1ccsc1C(=O)OCC(=O)c1cc(C)n(CC2CCCO2)c1C (stereo unspecified) 78.8%
COc1cccc2c1C(=O)c1c(O)c3c(c(O)c1C2=O)CC(O)(C(C)=NNC(=O)c1ccc(Cl)c(Cl)c1)CC3OC1CC(N)C(O)C(C)O1 (stereo unspecified) 69.6%
O=C1c2ccccc2S(=O)(=O)c2cc(N3CCN(c4ccccn4)CC3)ccc21 69.7%
COc1ccc(Br)cc1/C=N/Nc1ccc(S(=O)(=O)Nc2ccccc2C(=O)O)cc1[N+](=O)[O-] 58%
Cc1nc2ccccc2c(=O)n1NC(=O)c1ccc(Cl)c([N+](=O)[O-])c1 73.3%
Cc1ccccc1OCC(=O)Nc1ccc(N2CCN(C(=O)C(C)C)CC2)c(Cl)c1 52.5%
COc1cccc(CNc2nc(NCc3ccccc3OC)nc3ccsc23)c1 53.4%
C=CCSc1nsc(NC(=O)Nc2cccc(C(C)=O)c2)n1 55.9%
CC(=O)Nc1ccc(NC(=O)C(C)OC(=O)c2ccccc2C(=O)c2ccc(Cl)c([N+](=O)[O-])c2)cc1 (stereo unspecified) 51%
